Several values for one entry are separate records, joined by “and”; a condition that tells them apart may be missing. Identical values can stand only once. This is part of a sample that, as a whole, favours compounds with a hit. Of some 83,000 tested, about 20% had one in any assay.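 Interpretation: 100, growth as untreated; towards 0, rising growth inhibition; 0, no net growth; 0 to -100, cell death. Compounds scoring below 10 were considered active.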 Activity calls are given as the source filed them.
System: MDA-MB-468 breast
Test: NCI-60 one-dose screen, 48 h (100 = growth as untreated, 0 = no growth, -100 = all killed)
Settings: 10 µM unless noted

Compound | growth
CC(C)COC(=O)NC(C)(C)C | 96.5% (inactive)
Clc1c(Cl)[n+](Cc2ccc3ccccc3c2)cn1Cc1ccc2ccccc2c1 | -22.6% (active)
CCCCCCCCCCNC(=O)CCl | 67.8% (inactive)
CC(C)Cc1ccc(C(C)C(=O)NCc2ccc(Cn3c(=O)sn(CCCCl)c3=O)cc2)cc1 (stereo not given) | 80.8% (inactive) and -83.8% (active)
Oc1ccccc1-c1nc2c3ccccc3c3ccccc3c2o1 | 83% (inactive)
CCCn1nc(-c2ccccc2)c2c(-c3ccccc3)onc2c1=O | 43.6% (inactive)
COc1cc2c(Nc3ccc(S(N)(=O)=O)cc3)ncnc2c(OC)c1OC | 84% (inactive)
COc1ccc2c(c1)C=CC1(O2)Oc2ccc(OC)cc2C=C1C (stereo not given) | 47.3% (inactive)
COc1ccc(Cn2cc3c(c2-c2cc(OC)c(OC)c(OC)c2)CCc2c(CO)noc2-3)cc1 | -17.8% (active)
Clc1ccc(Nc2nnc(COc3ccccc3)c3ccccc23)cc1 | -16.9% (active)
COc1ccc(-c2nsc3c2NC(=O)CC3c2cccc(F)c2)cc1 (stereo not given) | 19.7% (inactive)
O=S(=O)(Nc1ncccn1)c1ccc(Nc2ccc3nnc(-c4ccncc4)n3n2)cc1 | 103% (inactive)
CC(C)(C)C1CCC(=NO)CC1 (stereo not given) | 94% (inactive)
CC(=O)N1CC(=O)NC1=S | 95.9% (inactive)
Nc1c(C(=O)Nc2ccncc2)sc2nc3c(cc12)CCCCCCCC3 | -75.7% (active)
CC(=O)[C@@H]1CC[C@]2(C(=O)n3ccnc3)CC[C@]3(C)[C@H](CC[C@@H]4[C@@]5(C)Cc6c([nH]c7ccccc67)C(C)(C)[C@@H]5CC[C@]43C)[C@@H]12 | 90.8% (inactive)
COC(=O)c1cccc([N+](=O)[O-])c1 | 105% (inactive)
O=CN1N=C(c2ccc(Cl)cc2)CC1c1cccc(Nc2ccnc3cc(Cl)ccc23)c1 (stereo not given) | -0.854% (active)
Cn1c2ccc(Br)cc2c2c3c(c4c5cc(F)ccc5oc4c21)C(=O)N(O)C3=O | 108% (inactive)
O=c1oc2ccc(Cl)cc2c(=O)n1-c1ccc(I)cc1F | 1.73% (active)

Compound | growth
Cc1ccc(NC(=O)c2[nH]c(SCCN(C)C)nc2-c2ccc(F)cc2)cc1C#Cc1cnc2cccnn12 | 83.1% (inactive)
COc1cc(/C=N/NC(=O)c2cnn3c2NC(c2ccccc2)C3)ccc1OC1CCCC1 (stereo not given) | 23.3% (inactive)
COc1ccc(S(=O)(=O)Nc2ccc(OCc3nnc(-c4ccc(Cl)cc4)o3)c(F)c2)cc1 | 15.2% (inactive)
CCN(CC)c1ccc2nc3ccc(N=Nc4ccc(O)cc4)cc3[n+](-c3ccccc3)c2c1 | -60.7% (active)
COc1cccc(-c2nc3sccn3c2-c2ccnc(NCCNS(=O)(=O)c3ccccc3)c2)c1 | 16.2% (inactive)
COc1cc(/C=C/C(=O)c2ccc(O)c(CN3CCN(c4cc5c(cc4F)c(=O)c(C(=O)O)cn5C4CC4)CC3)c2)cc(OC)c1OC | 6.61% (active)
O=C(NS(=O)(=O)c1ccccc1)n1cc(-c2ccncc2)c(-c2cc(O)cc(Cl)c2)n1 | 98.4% (inactive)
C/C(=N\NC(=O)c1ccncc1)c1ccc(N)cc1 | 97.1% (inactive)
CCCCCCNC(=O)Oc1ccc(/C(=C(/CC)Cc2ccccc2)c2ccc(OCCN(CC)CC)cc2)cc1 | 64.4% (inactive)
Nc1nccc2c1ccn2-c1cccc(NC(=O)c2ccc(N3CCOCC3)c(C(F)(F)F)c2)c1 | -14.2% (active)
COc1ccc(C2=C(c3ccccc3)c3ccc(OC(C)=O)cc3OC2(C)C)cc1 | 86.2% (inactive)
N#CSc1cc(S(N)(=O)=O)ccc1N | 105% (inactive)
Cc1cc(Cl)cc(NS(=O)(=O)c2ccc(-c3cnc(C4CC4)o3)cc2)c1 | 11.3% (inactive)
O=C(O)CCCn1c(SCc2c(Cl)cccc2Cl)nc2ccsc2c1=O | -4.76% (active)
CC1(C)CC[C@]2(C(=O)O)CC[C@]3(C)C(=CC[C@@H]4[C@@]5(C)C/C(=C/O)C(=O)C(C)(C)[C@@H]5CC[C@]43C)[C@@H]2C1 | 77.3% (inactive)
Clc1cccc(Cl)c1CSc1nc2ccccc2n2cccc12 | 18.9% (inactive)
CN1CCN(c2c(F)cc(NC3=C(Cl)C(=O)c4ncccc4C3=O)cc2F)CC1 | -46.6% (active)
O=C(OCc1ccc2c(Br)cc(Br)c(O)c2n1)c1cc2ccccc2[nH]1 | -73.2% (active)
COC(=O)[C@]12CC[C@@H](C)[C@H](C)[C@@H]1C1=CC[C@@H]3[C@@]4(C)C(C=O)=C[C@@](C)(COS(C)(=O)=O)C4[C@H](O)C[C@@]3(C)[C@]1(C)CC2 (stereo not given in full) | -64.7% (active)
C=C(C)[C@@H]1CC[C@]2(C(=O)O)CC[C@]3(C)[C@H](CC[C@@H]4[C@@]5(C)C/C(=C/c6ccc(OC)cc6)C(=O)C(C)(C)[C@@H]5CC[C@]43C)[C@@H]12 | 0.722% (active)
